PubChem BioAssay AID1159580 (chemical genetic matrix, 2015)
Several values for one entry are separate records, joined by “and”; a condition that tells them apart may be missing. Equal values may be shown once. About 2,000 (36%) of roughly 5,500 compounds were called active. About 18% were inconclusive and are not listed. Cut-off read from the data, not from the text of the source: active = normalized growth mostly below about 0.91 (no sharp cut-off); inconclusive = no clear call, values can overlap the other calls; inactive = mostly above about 0.92. The list shows a part of the results.

Test: chemical genetic growth profiling, strain panel (AID 1159580);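 note: tested at 20 µM; growth read once vehicle control cultures reached saturation at 30 °C; 1 = growth at the plate median or of vehicle wells; lower values mean less growth of the strain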
Conditions: S. cerevisiae deletion strains, growth OD

Measured: normalized growth

Cc1cc(N)c2ccccc2[n+]1CCCCCCCCCC[n+]1c(C)cc(N)c2ccccc21
active: locus YAL013W, strain DEP1, active compounds read low 0.0603 | locus YAL021C, strain ccr4, active compounds read low 0.0693 | locus YAL026C, strain drs2, active compounds read low 0.0714 | locus YAL030W, strain snc1, active compounds read low 0.0625 | locus YAL040C, strain CLN3, active compounds read low 0.0761 | locus YBL061C, strain skt5, active compounds read low 0.066 | locus YBR009C, strain hhf1, active compounds read low 0.0696 | locus YBR021W, strain FUR4, active compounds read low 0.0907 | locus YBR023C, strain chs3, active compounds read low 0.0647 | locus YBR171W, strain sec66, active compounds read low 0.0836 | locus YBR229C, strain ROT2, active compounds read low 0.0499 | locus YBR231C, strain swc5, active compounds read low 0.0655 | locus YBR279W, strain paf1, active compounds read low 0.105 | locus YCL011C, strain gbp2, active compounds read low 0.0611 | locus YCL016C, strain dcc1, active compounds read low 0.0686 | locus YCL029C, strain bik1, active compounds read low 0.0664 | locus YCL061C, strain MRC1 (second series), active compounds read low 0.0482 | locus YCL061C, strain MRC1, active compounds read low 0.0691 | locus YCL069W, strain vba3, active compounds read low 0.0657 | locus YCR088W, strain abp1, active compounds read low 0.0654 | locus YDL005C, strain med2, active compounds read low 0.0789 | locus YDL035C, strain GPR1, active compounds read low 0.0543 | locus YDL040C, strain nat1, active compounds read low 0.0635 | locus YDL074C, strain BRE1, active compounds read low 0.0853 | locus YDL101C, strain DUN1, active compounds read low 0.0584 | locus YDL134C, strain PPH21, active compounds read low 0.0503 | locus YDL185W, strain tfp1, active compounds read low 0.0607 | locus YDL192W, strain arf1, active compounds read low 0.0659 | locus YDR001C, strain nth1, active compounds read low 0.0643 | locus YDR069C, strain doa4, active compounds read low 0.0664 | locus YDR101C, strain arx1, active compounds read low 0.0626 | locus YDR137W, strain rgp1, active compounds read low 0.0886 | locus YDR150W, strain NUM1, active compounds read low 0.0524 | locus YDR159W, strain sac3, active compounds read low 0.0966 | locus YDR162C, strain NBP2, active compounds read low 0.0484 | locus YDR195W, strain ref2 0.14 | locus YDR297W, strain sur2, active compounds read low 0.0628 | locus YDR318W, strain mcm21, active compounds read low 0.0702 | locus YDR334W, strain swr1, active compounds read low 0.0697 | locus YDR335W, strain msn5, active compounds read low 0.0637 | locus YDR363W, strain ESC2, active compounds read low 0.0798 | locus YDR388W, active compounds read low 0.0589 | locus YDR392W, strain spt3, active compounds read low 0.104 | locus YDR502C, strain sam2, active compounds read low 0.066 | locus YEL003W, strain gim4, active compounds read low 0.0587 | locus YEL037C, strain rad23, active compounds read low 0.06 | locus YEL061C, strain CIN8 (second series), active compounds read low 0.066 | locus YEL061C, strain CIN8, active compounds read low 0.0508 | locus YER002W, strain NOP16, active compounds read low 0.0717 | locus YER015W, strain faa2, active compounds read low 0.064 | locus YER016W, strain bim1, active compounds read low 0.0649 | locus YER110C, active compounds read low 0.0798 | locus YER111C, strain swi4, active compounds read low 0.0774 | locus YER155C, strain BEM2 (second series), active compounds read low 0.0923 | locus YER155C, strain BEM2, active compounds read low 0.0729 | locus YER167W, strain BCK2, active compounds read low 0.0524 | locus YFR010W, strain ubp6, active compounds read low 0.0738 | locus YGL078C, strain dbp3, active compounds read low 0.0809 | locus YGL086W, strain mad1, active compounds read low 0.0599 | locus YGL167C, strain pmr1, active compounds read low 0.0819 | locus YGL173C, strain kem1, active compounds read low 0.0682 | locus YGL227W, strain vid30, active compounds read low 0.0671 | locus YGL240W, strain doc1, active compounds read low 0.0823 | locus YGL248W, strain PDE1, active compounds read low 0.0477 | locus YGL253W, strain hxk2, active compounds read low 0.0575 | locus YGR078C, strain PAC10, active compounds read low 0.0515 and 0.0686 | locus YGR135W, strain pre9, active compounds read low 0.0652 | locus YGR229C, strain SMI1, active compounds read low 0.0559 | locus YGR252W, strain gcn5, active compounds read low 0.156 | locus YHR013C, strain ard1, active compounds read low 0.116 | locus YHR027C, strain rpn1, active compounds read low 0.0661 | locus YHR030C, strain SLT2, active compounds read low 0.0523 | locus YHR079C, strain IRE1 (second series), active compounds read low 0.0634 | locus YHR094C, strain hxt1, active compounds read low 0.0669 | locus YHR129C, strain ARP1, active compounds read low 0.087 | locus YHR142W, strain chs7, active compounds read low 0.0778 | locus YHR200W, strain rpn10, active compounds read low 0.0666 | locus YIL066C, strain RNR3, active compounds read low 0.0524 | locus YIL073C, strain SPO22, active compounds read low 0.118 | locus YIL125W, strain kgd1, active compounds read low 0.0847 | locus YIR030C, strain dcg1, active compounds read low 0.0641 | locus YJL092W, strain hpr5, active compounds read low 0.062 | locus YJL095W, strain BCK1 (second series), active compounds read low 0.0654 | locus YJL095W, strain BCK1, active compounds read low 0.0618 | locus YJL115W, strain asf1, active compounds read low 0.0762 | locus YJL129C, strain trk1, active compounds read low 0.0876 | locus YJL134W, strain LCB3, active compounds read low 0.0487 | locus YJL154C, strain vps35, active compounds read low 0.0637 | locus YJL164C, strain tpk1, active compounds read low 0.0693 | locus YJL166W, strain qcr8, active compounds read low 0.0646 | locus YJL168C, strain set2, active compounds read low 0.064 | locus YJL187C, strain SWE1 (second series), active compounds read low 0.0504
